HSF1 inh = HSF1 inhibition. AID 2098. 300,000 tested, 0.77% active. activity change, negative = inhibition, % at 7.5 µM (by protocol). NIH3T3-HGL HSE-luciferase, MG132-induced, luminescence 8 h; hits give low values;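 active = more than half of replicate wells show activity change below -50%, luminescence cut by over half; inconclusive = some wells, but at most half, below -50%; inactive = no replicate well below -50%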;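 note: luciferase reports HSF-1 transcriptional activity via heat shock element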
HIF activator = HIF pathway transcriptional activation | U2OS HRE-luciferase reporter, luminescence; normalized: DMSO 0%, desferrioxamine 100% | activation, % at 7.5 µM (by protocol) | 300,000 tested, 0.32% active;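 active = mean activation of at least 10% of the iron chelator positive control signal, with at least half of replicates also reaching 10%; inconclusive = mean and replicate majority disagree about reaching 10%; inactive = mean and most replicates under 10%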
HSP90 refold inh = HSP90 refolding inhibition in rabbit reticulocyte lysate | luciferase refolding luminescence, 3 h | inhibition, % at 5.6 µM | 290,000 tested, 0.91% active | AID 1789;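 active = inhibition above the screen-wide mean plus 3 SD, computed separately per campaign, cut at about 16% in these data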;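 note: inhibitors lower the luminescence because luciferase stays unfolded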
HSF1 activator = increases HSF-1 driven luciferase reporter signal; NIH3T3-HGL HSF-1 luciferase reporter, MG132, 8 h; 100% = twice DMSO control signal; activation, % at 9 µM; 300,000 tested, 1.7% active; AID 504408;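 active = mean replicate activation of at least 50% with a set share of replicates each reaching 50%; inconclusive = only one of those two conditions met; inactive = mean below 50% and too few replicates reaching it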
ARNT-TACC3 inh = disruptors of human ARNT/TACC3 interaction | Q9Y6A5 | AlphaScreen His-ARNT PAS-B/GST-TACC3 binding, luminescence; TACC3 fragment carries E629A point mutation | inhibition, % at 9.99 µM | 390,000 tested, 0.66% active | AID 623870;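 active = mean inhibition of replicates at least 50% and at least half of replicates each reaching 50%; inconclusive = half or more replicates reach 50% but mean below 50%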
HSP90 confirm = confirmation of HSP90 inhibitors; inhibition, % at 5.9 µM; rabbit reticulocyte lysate, luciferase refolding luminescence, 3 h; 2,300 tested, 64% active; shares compounds with HSP90 refold inh; in the data active = inhibition above about 18%
luciferase ctr = firefly luciferase inhibition, HSP90 counter-screen | shares compounds with HSP90 refold inh | purified native firefly luciferase, luminescence | inhibition, % at 5.9 µM | 2,300 tested, 48% active | AID 1847;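 active = inhibition above the mean inhibition of all tested sample wells plus 3 SD, cut at about 10% in these data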
Target sequence (P08659 whole entry, looked up): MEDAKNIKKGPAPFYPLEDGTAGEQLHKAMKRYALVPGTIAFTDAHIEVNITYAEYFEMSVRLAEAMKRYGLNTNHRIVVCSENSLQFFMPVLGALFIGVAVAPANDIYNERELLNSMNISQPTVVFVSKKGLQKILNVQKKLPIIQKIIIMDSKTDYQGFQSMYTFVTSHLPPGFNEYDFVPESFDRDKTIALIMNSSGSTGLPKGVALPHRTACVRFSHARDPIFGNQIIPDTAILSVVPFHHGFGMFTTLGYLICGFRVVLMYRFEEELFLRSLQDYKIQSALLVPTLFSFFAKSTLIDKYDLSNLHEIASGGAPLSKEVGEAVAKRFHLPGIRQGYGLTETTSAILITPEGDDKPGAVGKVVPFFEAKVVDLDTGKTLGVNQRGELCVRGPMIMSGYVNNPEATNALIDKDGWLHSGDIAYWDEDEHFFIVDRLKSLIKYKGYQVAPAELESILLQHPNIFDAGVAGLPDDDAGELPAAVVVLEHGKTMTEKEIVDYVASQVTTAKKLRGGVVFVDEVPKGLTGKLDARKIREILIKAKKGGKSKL
Of the large screens only hits and unclear results are named; the others gave an inactive call (follow-up assays come after a bar, where shown). Most compounds without a hit are left out; they make up all but 3.1% or so of the library.

N/C(=N\OC(=O)c1ccc(Br)o1)c1ccccn1	HSP90 refold inh 23 | HSP90 confirm inactive | luciferase ctr 44
CCNC(=O)Nc1ccc2c(c1)C(=O)N(C)[C@@H]1CC[C@@H](CC(=O)NCC3CCCCC3)O[C@@H]1CO2	none (no result: HSF1 inh, HIF activator, HSP90 refold inh, HSF1 activator)
CCN(c1ccccc1)c1cc2ccccc2c(=O)[nH]1	HSP90 refold inh 41 | HSP90 confirm inactive | luciferase ctr inactive
CCOC(=O)N/N=C/c1cn(CCCOc2ccc(C)cc2)c2ccccc12	HSP90 refold inh 18.5 | HSP90 confirm inactive | luciferase ctr inactive
CN1c2ccc(-c3ccccc3F)cc2[C@H]2[C@H](CCN2C(=O)CN2CCOCC2)[C@@H]1CO	none (no result: HSF1 inh, HIF activator, HSP90 refold inh, HSF1 activator)
CC1(C)CC(NC(=O)COc2ccccc2Cl)CC(C)(C)N1	HSF1 inh -65, HSP90 refold inh 33 (no result: ARNT-TACC3 inh) | HSP90 confirm 37 | luciferase ctr 45
COc1ccccc1NC(=O)C(=O)c1cn(CC(=O)N2CCOCC2)c2ccccc12	HSP90 refold inh 21 | HSP90 confirm inactive | luciferase ctr inactive
CCn1c(O)c(N=Nc2ccc3ccccc3n2)c2ccccc21	none
CC(C)(C)c1ccc(C(=O)N/C(N)=N/c2nc3ccccc3o2)cc1	none
CC(C)c1ccc(-n2cccc2/C=C2/C(=N)N3C=CSC3=NC2=O)cc1	HSP90 refold inh 32.1 | HSP90 confirm 22.1 | luciferase ctr inactive
COc1ccccc1C(=O)NC(=S)N1CCCc2ccccc21	HSF1 inh -61, HSP90 refold inh 18 | HSP90 confirm 20 | luciferase ctr 13
Oc1[nH]c2ccc(Br)cc2c1N=NC(=S)NCC1CCCO1 (stereo not drawn)	none
CCOC(=O)c1csc(NC(=O)c2cc3ccccc3o2)n1	HSP90 refold inh 58 | HSP90 confirm 88 | luciferase ctr inactive
COc1ccc(NC(=O)O/N=C/c2c(C)nn(C(C)(C)C)c2C)cc1	HSF1 inh -70.5, HSP90 refold inh 32.8 | HSP90 confirm 50.7 | luciferase ctr 52.9
Cc1ccccc1S(=O)(=O)N1C[C@@H]2[C@H](c3ccccc31)[C@@H](CO)N2C(=O)CC1CC1	none (no result: HSF1 inh, HIF activator, HSP90 refold inh, HSF1 activator)
Oc1ccccc1-c1cc(-c2cccc(F)c2)n[nH]1	none
CC(=O)n1cc([C@@H]2C=C(C(N)=O)O[C@H](OCCCCO)C2)c2ccccc21	none (no result: HSF1 inh, HIF activator, HSP90 refold inh, HSF1 activator)
CCCN1C[C@@H](C)[C@@H](OC)CN(C)C(=O)c2ccc(NC(=O)CC(F)(F)F)cc2OC[C@@H]1C	none (no result: HSF1 inh, HIF activator, HSP90 refold inh, HSF1 activator)
c1ccc(CSc2ncn(-c3ccccc3)n2)cc1	none
C[C@@H]1CCCCO[C@@H](CN(C)C(=O)Cc2ccccc2)[C@H](C)CN([C@@H](C)CO)C(=O)c2cc(NC(=O)CCCCCC(=O)Nc3ccccc3N)ccc2O1	none (no result: HSF1 inh, HIF activator, HSP90 refold inh, HSF1 activator)
Nn1cnnc1N/N=C/c1ccc(Cl)c([N+](=O)[O-])c1	HSF1 inh -98, HSP90 refold inh 46 | HSP90 confirm inactive | luciferase ctr inactive
COc1ccc2oc(C(=O)Nc3ccc(C)cn3)c(C)c2c1	none (no result: HSP90 refold inh)
Brc1ccc(N=Nc2ccc3ccccc3n2)cc1	HSP90 refold inh 61 (no result: HSF1 activator) | HSP90 confirm 95 | luciferase ctr 86
COc1cccc(NC(=O)c2sc(NC(=O)c3ccncc3)nc2C)c1	HSP90 refold inh 78.5 | HSP90 confirm 79.9 | luciferase ctr 41.4
Cc1ccc(-c2nc(C)c(C(=O)O)s2)cc1	HSP90 refold inh 75 | HSP90 confirm 85 | luciferase ctr 17
C[C@@H]1CN([C@H](C)CO)C(=O)c2cc(NC(=O)C3CCCCC3)ccc2O[C@H]1CN(C)Cc1ccccc1	none (no result: HSF1 inh, HIF activator, HSP90 refold inh, HSF1 activator)
CCOC(=O)c1csc(NC(=O)c2ccc3c(c2)OCCO3)n1	HSP90 refold inh 57.2 | HSP90 confirm 84.1 | luciferase ctr inactive
O=C(CC1CS(=O)(=O)CC1CC(=O)Nc1ccc2c(c1)OCCO2)Nc1ccc2c(c1)OCCO2 (stereo not drawn)	HSF1 inh -82.3, HSP90 refold inh 58.5 | HSP90 confirm 68.5 | luciferase ctr 62.3
Cc1ccccc1N=Cc1cccc(O)c1O	none
CC(C)CC#Cc1ccc2c(c1)O[C@@H](CN(C)C(=O)C1CCCCC1)[C@@H](C)CN([C@H](C)CO)S2(=O)=O	none (no result: HSF1 inh, HIF activator, HSP90 refold inh, HSF1 activator)
NC(=O)c1ccccc1N/C=C/C(=O)c1ccc(Cl)cc1	none
CCc1nnc(N/N=C/c2ccc(N3CCC(C)CC3)c([N+](=O)[O-])c2)n1N	HSP90 refold inh 21 | HSP90 confirm inactive | luciferase ctr inactive
COC(=O)c1ccc(-n2c(C)cc(-c3csc(NC(=O)c4ccc(S(=O)(=O)N(C)C)cc4)n3)c2C)cc1	HSP90 refold inh 25.4 | HSP90 confirm 24.4 | luciferase ctr inactive
CCN1C=CC(=C2C(=O)c3ccccc3C2=O)C=C1	HSF1 inh -76, HSP90 refold inh 86 | HSP90 confirm 93 | luciferase ctr 87
COCCNc1c(-c2ccc(OC)c(OC)c2)nc2ccc(Cl)cn12	HSP90 refold inh 20.5 | HSP90 confirm inactive | luciferase ctr inactive
CCCC#Cc1ccc([C@H]2[C@@H](CO)N3CCCCN(Cc4cccnc4)C[C@@H]23)cc1	none (no result: HSF1 inh, HIF activator, HSP90 refold inh, HSF1 activator)
Oc1ccc(/C=N/Nc2nn3cnnc3c3ccccc23)cc1	none
COCCCN1C(=O)c2ccc(C(=O)Nc3cccc(OC)c3)cc2C1=O	none
C[C@H](CO)N1C[C@H](C)[C@@H](CN(C)Cc2ccc(C(F)(F)F)cc2)OCCCC[C@H](C)Oc2ccc(NC(=O)CCC(F)(F)F)cc2C1=O	none (no result: HSF1 inh, HIF activator, HSP90 refold inh, HSF1 activator)
CC(=O)N1[C@H](CO)[C@H](c2ccc(C3=CCCC3)cc2)[C@@H]1CNC(=O)CN(C)C	none (no result: HSF1 inh, HIF activator, HSP90 refold inh, HSF1 activator)
CO[C@@H]1CN(C)C(=O)c2ccc(NC(C)=O)cc2OC[C@H](C)N(C(=O)CN(C)C)C[C@H]1C	none (no result: HSF1 inh, HIF activator, HSP90 refold inh, HSF1 activator)
CC1CCC/C(=N/Nc2nc3ccccc3s2)C1 (stereo not drawn)	HSP90 refold inh 46.8 | HSP90 confirm 25.0 | luciferase ctr 12.4
CCOC(=O)/C(C#N)=C\c1cc(C)n(-c2ccccc2)c1C	HSF1 inh -62.8, HSP90 refold inh 49.9 | HSP90 confirm 62.7 | luciferase ctr 61.7
O=C(/C=C/c1ccc2c(c1)OCO2)Nc1nc2ccccc2s1	HSP90 refold inh 25 | HSP90 confirm 62 | luciferase ctr 20
O=C(c1ccc(N2CCOCC2)cc1)c1cccs1	HSP90 refold inh 18.1 | HSP90 confirm 42.2 | luciferase ctr 21.2
CC(C)(C)c1ccc(-c2cc(-c3ccccc3O)[nH]n2)cc1	HSF1 inh -71.5, HSP90 refold inh 51.5 | HSP90 confirm 60.4 | luciferase ctr 58.9
COc1ccc(NC(=O)Nc2ccc3c(c2)C(=O)N([C@@H](C)CO)C[C@H](C)[C@H](CN(C)Cc2ccc(Cl)c(Cl)c2)OCCCC[C@@H](C)O3)cc1	none (no result: HSF1 inh, HIF activator, HSP90 refold inh, HSF1 activator)
COc1cc(C(=O)O/N=C(\N)c2ccccn2)cc(OC)c1OC	none
COc1ccc(S(=O)(=O)Nc2ccc3c(c2)C(=O)N([C@H](C)CO)C[C@@H](C)[C@@H](CN(C)S(C)(=O)=O)OCCCC[C@@H](C)O3)cc1	none (no result: HSF1 inh, HIF activator, HSP90 refold inh, HSF1 activator)
